Screens deposited in PubChem BioAssay by National Center for Advancing Translational Sciences (NCATS).
MCF10A rerep – inducers of DNA re-replication in MCF 10A breast cells | MCF 10A DNA re-replication, Hoechst nuclear intensity, 48 h | Potency, µM (top dose mostly 46.1 µM), for inactives: top-dose activity, positive = re-replication, usual class: activators | 350,000 tested, 2.9% active | AID 624296; note: % of control where 0% means no effect; nearly all actives have a fitted effect of over 50% in size
SW480 rerep – induces DNA re-replication in SW480 colon adenocarcinoma cells; SW480 DNA re-replication, Hoechst DNA content imaging, 48 h; Potency, µM (doses to about 46.1 µM), for inactives: at the top dose re-replication activation, actives largely listed as activators; 340,000 tested, 1.8% active; AID 624297; note: % of control where 0% means no effect; nearly all actives have a fitted effect of over 55% in size
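Treated cells incubate 48 hr (37 C, 5% CO2), are stained 40 min with Hoechst, and nuclear fluorescence is enumerated; a rise in nuclei with high DNA signal marks re-replication.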
KB-V1 cytotox – kills drug-selected multidrug resistant KB-V1 cells; KB-V1 MDR cells viability, CellTiter-Glo, 72 h; Potency, µM (doses to about 46.1 µM), actives largely listed as cytotoxic; 400,000 tested, 3.4% active; note: % is set by controls: 0 for no effect and ±100 for the full control effect; nearly all actives have a fitted effect of over 60% in size
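Compound-treated KB-V1 multidrug-resistant cells, 72 h, 37 degrees C; viability by CellTiter-Glo. Fitted qHTS curves give the values.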
KB-3-1 cytotox – kills parental KB-3-1 adenocarcinoma cells; KB-3-1 viability, CellTiter-Glo ATP luminescence, 72 h; Potency, µM (doses to about 46.1 µM), most hits filed as cytotoxic; 400,000 tested, 1.4% active; AID 1347075; note: % is set by controls: 0 for no effect and ±100 for the full control effect; nearly all actives have a fitted effect of over 60% in size
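Cytotoxicity in the drug-sensitive parental line KB-3-1 was scored as loss of CellTiter-Glo luminescence following 72 h incubation with compound. Values come from curve fitting of normalized concentration-response data.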
HT1080NT lethal – kills 2HG-producing HT-1080-NT fibrosarcoma cells | HT-1080-NT fibrosarcoma viability, CellTiter-Glo ATP luminescence, 48 h | Potency, µM (highest dose often 46.1 µM), without a hit: at the highest dose activity, negative = less viability, most hits filed as cytotoxic | 360,000 tested, 1.6% active | AID 686970;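 note: NT is the 2HG producing partner of a matched IDH1 knockdown line; 0% = DMSO-treated cells and -100% = media-only wells without cells; nearly all actives have a fitted effect of over 55% in size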
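HT-1080-NT; 750 cells/well; 5% FBS RPMI; 48 h compound, 37 degrees C; CellTiter-Glo luminescence; curve fitting and curve-class assignment.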
HT1080 IDH1KD tx – toxicity to HT-1080 IDH1 knockdown cells (counter line). HT-1080 IDH1 knockdown viability, ATP luminescence, 48 h. Potency, µM (titrated, usually from 46.1 µM), for inactives: at the top dose activity, negative = toxicity, actives largely listed as cytotoxic. 360,000 tested, 2% active;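 note: 0% = DMSO wells and -100% = cell-free medium wells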
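After a 2 h attachment period, IDH1KD HT-1080 cells took pin-transferred compound for 48 h at 37 °C; ATP-based luminescence after 10 min room-temperature reagent incubation reported viability.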
Numbers without * were called inactive; i = inactive; ? = inconclusive; · = no result shown; ! = repeats disagree; [ ] = dose if it differs, or a comment. Compounds with a hit are over-represented: about 8% of the library has one in this group of screens. Calls come from the whole dose curve; as a rule, active = well fitted curve in the direction sought with a large enough effect; inconclusive = small, poorly fitted or top-dose-only effect, or another doubt; inactive = no such curve, though single readings can be large; an effect the other way counts as inactive or inconclusive. Potency is the fitted concentration of half-maximal effect.

SMILES | MCF10A rerep | SW480 rerep | KB-V1 cytotox | KB-3-1 cytotox | HT1080NT lethal | HT1080 IDH1KD tx
CCN(CC)CCNC(Cc1ccccc1)c1cccc(OC)c1 (stereo not given) | ? | ? | 23µM* | i | -9% | -6%
CCC(=O)NC(c1cc(Cl)c2cccnc2c1O)C(C)C (stereo not given) | -8% | 0.23µM* | ? | i | · | ·
Cc1ccc(P(=O)(O)c2ccc(C)cc2)cc1 | 54% | 21% | i | i | -6% | -3%
Cc1nc(NCC2CCCO2)c2nnn(Cc3ccccc3Cl)c2n1 (stereo not given) | -4% | -3% | i | i | -1%[9.24 µM] | -27%
NCCN(Cc1ccc(Cl)c(Cl)c1)c1ccc(Br)cn1 | · | · | · | · | 11µM* | 10µM*
Cc1cccc(C)c1NC(=O)c1ccc2nc(CCc3ccccc3)oc2c1 | · | · | i | ? | · | ·
COc1cccc(CN2C(=O)CN(C3CCCCC3)C(=O)C2c2ccc(OC)c(OC)c2)c1 (stereo not given) | · | · | i | i | · | ·
Cc1ccc(/C=N/NC(=O)CCCOc2ccc(Cl)cc2Cl)cc1[N+](=O)[O-] | ? | -2% | i | ? | ? | ?
CCOC(=O)C(C)(C)N(Cc1cccc(C)c1)S(=O)(=O)c1cccc([N+](=O)[O-])c1 | 5% | -4% | 7.3µM* | 16µM* | -1% | -8%
CC(=O)N1N=C(C)CC1c1ccc(OCc2ccccc2)cc1 (stereo not given) | 1% | -7% | i | i | -1% | -1%
COc1ccc(C=CC(=O)c2ccc(OC)c(OC)c2)cc1O | · | · | ? | ? | -11% | 21µM*
COc1ccc(-c2ccc(C#N)c(SCC(=O)OCc3ccccc3)n2)cc1OC | 9.2µM* | ? | i | i | 3% | -4%
COc1ccc(C=C(C(=O)c2ccccc2)C(=O)c2ccccc2)cc1 | · | · | ? | ? | 18µM* | ?
CCOc1ncccc1C(=O)N1CCN(c2ccc(C(F)(F)F)cn2)CC1 | 14% | 0% | ? | i | 11% | -6%
Cc1sc2ncn(CC(=O)Nc3ccc(F)cc3Cl)c(=O)c2c1S(=O)(=O)N1CCN(c2ncccn2)CC1 | · | · | ? | i | · | ·
CCCCCCc1cc2cc(S(=O)(=O)c3ccc(F)c(Cl)c3)c(=O)oc2cc1O | ? | 2.6µM* | 15µM* | i | 16µM* | ?
O=C(NCc1ccc2c(c1)CCN2C(=O)c1ccccc1)c1cc2ccccc2[nH]1 | · | · | i | i | · | ·
COC(=O)c1ccc(/C=N/N2CCN(Cc3ccc(C)cc3C)CC2)cc1 | 0% | -12% | 18µM* | i | 5% | 2%
COC(=O)c1[nH]c2cc(OC)ccc2c1NC(=O)CCN1CCN(c2ccccc2)CC1 | 62%[0.0737 µM] | -7% | i | i | 6% | 22%
Cc1ncsc1C(=O)N1N=C2/C(=C/c3ccc(N4CCOCC4)cc3)CCCC2C1c1ccc(N2CCOCC2)cc1 (stereo not given) | 5% | 3% | i | i | 6% | 5%
COc1ccccc1-c1csc2ncnc(Sc3nnnn3C)c12 | 8% | ? | i | ? | · | ·
COc1ccc(CNC(=O)CN(c2ccccc2OC)S(=O)(=O)c2ccc(C)cc2)cc1 | · | · | i | i | · | ·
COc1ccc(CCNC(=O)c2cc(-c3ccco3)on2)cc1OC | -3% | 5.8µM* | 18µM* | 9.2µM* | -21% | -18%
Cc1ccc(Cl)cc1N1CCN(C(=O)c2cn(C)c3ccc(S(=O)(=O)N4CCCCC4)cc3c2=O)CC1 | · | · | i | i | · | ·
CCOC(=O)c1ccc(-c2c(-c3ccc(OC)cc3)oc(=O)c3cc(OC)c(OC)cc23)cc1F | -3% | 19%[9.22 µM] | i | i | 10% | 11%
SMILES | MCF10A rerep | SW480 rerep | KB-V1 cytotox | KB-3-1 cytotox | HT1080NT lethal | HT1080 IDH1KD tx
COc1cc2c(cc1NC(=O)COC(=O)CNC(=O)c1ccccc1)oc1ccccc12 | -1% | 0% | i | i | -4% | -7%
COc1ccc(OC)c(/C=N/NC(=O)CCN2CCN(C(c3ccccc3)c3ccccc3)CC2)c1 | 15µM* | 7% | ? | i | ? | -28%
CCN1CCN(C(=O)c2cnn(-c3ccc(F)cc3)c2-n2cccc2)CC1 | · | · | i | i | · | ·
Nc1ccc(N2CCN(c3ccc(Cl)c(Cl)c3)CC2)cc1 | ? | -10% | 18µM* | 21µM* | -10% | -6%
O=C(NCCCO)c1cc2c([nH]c3ccccc32)c(-c2ccccc2)n1 | 11% | -9% | ? | ? | -10% | -24%
N/C(=N\OC(=O)c1cc([N+](=O)[O-])ccc1Cl)c1cccnc1 | 18µM* | ? | ? | ? | 19% | 21%
CSc1ccccc1NC(=O)Nc1ccc(Cl)cc1 | ? | ? | i | i | 14µM* | ?
COc1ccc(-c2c(C)nc(N)nc2-c2ccc(OCc3ccc(C)cc3)cc2O)cc1OC | ? | 16% | 2.3µM* | i | -5% | -14%
COc1cc(/C=N/Nc2ccc([N+](=O)[O-])cn2)cc(OC)c1O | 21µM* | 16µM* | i | i | ? | ?
Oc1cc(-c2ccncc2)cc2cccnc12 | ? | -6% | ? | 10µM* | · | ·
O=C(COc1cccc2ccccc12)NCc1cccnc1 | 0% | -2% | i | i | -4% | -1%
C=CCn1c(C)c(/C=C/c2cc[n+](C)cc2)c2ccccc21 | ? | 15µM* | i | 2.3µM* | -7% | ?
COc1ccc(S(=O)(=O)N(C)C[C@H]2Oc3ccc(NS(=O)(=O)c4ccccc4)cc3C(=O)N([C@H](C)CO)C[C@@H]2C)cc1 | 1% | -27% | i | i | -2% | 1%
CC(C)N(CC#CCC(O)(c1ccccc1)c1ccccc1)C(C)C | ? | -50% | 13µM* | i | -16% | 4%
O=C(CCCOc1ccccc1)NC1CCCc2ccccc21 (stereo not given) | 16% | 4% | 18µM* | i | 0% | -3%
CC(=O)Nc1ccc(NC(=O)C2CCCN2S(=O)(=O)c2ccc3c(c2)CCCC(=O)N3)cc1 (stereo not given) | · | · | ? | i | · | ·
